# Measurements published in PubChem BioAssay (NCATS).
# Records with an inconclusive call do not appear. Activity calls are given as the source filed them. Calls follow the shape of the dose curve; as a rule, active = well fitted inhibition curve with a large enough effect in the main read-out, with a control signal flat (not every such curve was filed as active); inconclusive = small, poorly fitted or top-dose-only effect, or effect the other way, or a change in a side signal; inactive = no such curve, though single readings can be large or run the other way.
# Experiment: Nrf2 qHTS screen for inhibitors: Validation (AID 493153);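 as to activity change, negative = inhibition: A549 cells with ARE-driven firefly luciferase reporter reporting Nrf2 activity; % of control where 0% means no effect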
# Details: A549 ARE-Fluc reporter, 18-24 h; Potency: luciferase luminescence; viability change: measured here: cytotoxicity max response; luciferase luminescence, at 46.1 µM (top of the series); activity change, negative = inhibition: at the top concentration
# Source text: NIH Molecular Libraries Probe Production Network [MLPCN] NIH Chemical Genomics Center [NCGC] MLPCN Grant: R03-MH092170-01 Assay Provider: Shyam Biswal, Johns Hopkins University Assay Overview: Nrf2 is a transcription factor that maintains cellular redox homoestasis and protects cells from xenobiotics. Nrf2 binds to the antioxidant response element (ARE) to induce gene expression of a broad spectrum of genes that encode for antioxidants. […] Finding a small molecule that act as an inhibitor of Nrf2 function would represent a novel therapeutic target that could lead to improvement in survival of patients undergoing chemo- and/or radio- therapy. 1. Shibata, T., et al., Genetic Alteration of Keap1 Confers Constitutive Nrf2 Activation and Resistance to Chemotherapy in Gallbladder Cancer. Gastroenterology, 2008. 2. Sjoblom, T., et al., The consensus coding sequences of human breast and colorectal cancers. Science, 2006. 314(5797): p. 268-74.
# Assay Protocol Summary: A concentration-response assay was performed with A549 ARE_Fluc cells which are suspended in 5% FBS OPTI-MEM. Five uL were dispensed into 1536-well white TC-treated plate using the Kalypsys dispenser to achieve a density of 5000 cells/well in all columns except column 1. The plate is incubated at 37deg C at 5% CO2 for 2 hours before 23 nL of compounds are added with the Kalypsys pin tool equipped with a 1,536-pin array containing 10-nL slotted pins (FP1S10, 0.457-mm diameter, 50.8 mm long; V&P Scientific). The control compounds Budesonide and Staurosporine are both added at a concentration of 2mM and Budesonide is also added as a 1:10 titration, starting at 200uM, to achieve dose-response. After an 18-24 hour incubation at 37deg C at 5% CO2, 5ul of medium is added to column 1. Afterwards 1ul of 5x of CellTiter-Fluor (Promega) is added to every well. The plate is then incubated at 37deg C at 5% CO2 for 30 minutes before they are read on the ViewLux (Perkin Elmer) for a fluorescent read Ex=405(10)/Em=525(10) for a 3 second exposure, 2x binning, and high gain. Then 3 uL of 3x BugLite is dispensed into all wells and the plate is incubated at ambient room temperature for 15 minutes. Afterwards another ViewLux read is performed using the clear filter to get a luminescent read with the settings of 40 second exposure, 2x binning, and high gain. Cytotoxicity is assessed through the first fluorescent read and then biochemical activity against Nrf2 is measured in the luminescent read.
# Potency is read from the fitted curve at half-maximal effect.
SMILES,"activity change, negative = inhibition",viability change [%],Potency
Cc1o[nH]c(=O)c1CC(N)C(=O)O (stereo not given),6.75% (inactive),2.81,
CN1C2CCC1CC(OC(c1ccccc1)c1ccccc1N)C2 (stereo not given),-6.63% (inactive),-4.19,
O=C1C=CC(=O)C=C1,-3.62% (inactive),-5.52,
C[N+]1(C)CCN(c2ccccc2)CC1,0% (inactive),-2.09,
CC(=O)NBr,-13.2% (inactive),1.41,
Oc1ccc2c3c1O[C@H]1c4oc5ccccc5c4C[C@@]4(O)C(C2)N(CC2CC2)CCC314 (stereo not given in full),26.1% (inactive),-2.78,
C[C@]12Cc3cn4c(nc3C=C1CCC1C2CC[C@@]2(C)[C@H]1CC[C@@]2(O)C#N)nc1ccccc14 (stereo not given in full),,-1.99,13 µM (active)
CC(N)Cc1c[nH]c2ccc(O)cc12 (stereo not given),9.2% (inactive),-2.01,
COc1ccc(CNC(=O)/C=C/c2ccc3[nH]cc(CCN(C)C)c3c2)cc1,-1.88% (inactive),-0.218,
Clc1ccc(N2CC3CCC(C2)N3)nn1,1.28% (inactive),4.91,
N=C(N)c1ccc(CS(=O)(=O)F)cc1,-11.8% (inactive),-1.04,
CC(C)(C)c1o[nH]c(=O)c1CC(N)C(=O)O (stereo not given),-3.84% (inactive),8,
CC(C)[C@@]1(NC(=O)[C@@H]2C[C@@H]3c4cccc5[nH]cc(c45)C[C@H]3N(C)C2)O[C@@]2(O)[C@@H]3CCCN3C(=O)[C@H](Cc3ccccc3)N2C1=O,-13.5% (inactive),10.7,
NC(N)=Nc1ccc2[nH]c3c(c2c1)C[C@@]1(O)[C@H]2Cc4ccc(O)c5c4[C@@]1(CCN2CC1CC1)[C@H]3O5,17.9% (inactive),4.74,
O=C(O)c1cc[c]([Hg][Cl])cc1,0% (inactive),-2.02,
NNC(=O)c1ccc(O)cc1,-11.1% (inactive),6.63,
Cc1[nH]c2ccc(O)cc2c1CCN,7.44% (inactive),-7.71,
CCCN(CCC)[C@H]1CCc2c(F)ccc(O)c2C1,-4.21% (inactive),-8.48,
C=CCN1C[C@@H](C)N([C@H](c2ccc(C(=O)N(CC)CC)cc2)c2cccc(OC)c2)C[C@@H]1C,-8.34% (inactive),4.14,
CC(N)c1cccc(Cl)c1Cl (stereo not given),-2.44% (inactive),5.17,
